This is an account of results in PubChem BioAssay.

Active and inactive are the calls of the source. Unless noted, how the calls were made is not given here.

Assay [1] in a line: compound effects on lung adenocarcinoma cell viability – A549, calcein-AM fluorescence, 48 h, basal, profiling panel (AID 1162). Further: test concentration not given here. The settings on record: higher = more signal.
Assay [2] in a line: compound effects on differentiated 3T3-L1 adipocyte viability – cell-based, 3T3-L1 adipocytes, calcein-AM fluorescence, 48 h, basal, profiling panel (AID 1163). Further: test concentration not given here. Conditions: 3T3-L1 adipocytes viability, higher = more signal.
Assay [3] is described as follows: compound effects on hepatocellular carcinoma cell viability – HepG2, calcein-AM fluorescence, 48 h, basal, profiling panel (AID 1164). Further: test concentration not given here. Conditions: higher = more signal.
Assay [4] can be described thus: compound effects on multiple myeloma cell viability – MM1S, calcein-AM fluorescence, 48 h, basal, profiling panel (AID 1165).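 Further: viability of MM1S multiple myeloma cells under basal unstimulated conditions; test concentration not given here.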 The settings on record: higher = more signal.
Assay [5] is described as follows: calcein-AM signal in unstimulated myeloma cells – cell-based, calcein-AM fluorescence, 48 h, PK04 Diversity Set, profiling panel (AID 1166).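 Further: cells grown under basal conditions without added stimulus; test concentration not given here.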 The settings on record: RPMI8226 myeloma viability, higher = more signal.
Assay [6] is described as follows: JC-1 mitochondrial signal, unstimulated HepG2 cells – cell-based, JC-1 fluorescence, 24 h, 100 nL compound, profiling panel (AID 1167). Further: test concentration not given here. The settings on record: HepG2 mitochondrial potential, higher = more signal.
A short description of assay [7]: JC-1 mitochondrial signal, unstimulated adipocytes – cell-based, JC-1 fluorescence, 3T3-L1 adipocytes, 24 h, 100 nL compound, profiling panel (AID 1168). Further: test concentration not given here. Conditions: JC-1 mitochondrial fluorescence, higher = more signal, called active from +8 up or from −8 down.
A short description of assay [8]: JC-1 mitochondrial signal, unstimulated myeloma cells – cell-based, JC-1 fluorescence, RPMI8226, 24 h, 100 nL compound, profiling panel (AID 1169). Further: test concentration not given here. The settings on record: JC-1 mitochondrial potential fluorescence, higher = more signal.
Assay [9] can be described thus: JC-1 mitochondrial signal, unstimulated MM1S myeloma – cell-based, JC-1 fluorescence, 24 h, 100 nL compound, profiling panel (AID 1170). Further: test concentration not given here. Conditions: MM1S mitochondrial potential, higher = more signal.
The nature of assay [10]: resazurin metabolic signal in A549 cells – cell-based, resazurin fluorescence, 24 h, PK04 Diversity Set, profiling panel (AID 1171). Further: test concentration not given here. The settings on record: A549 viability, higher = more signal, called active from +8 up or from −8 down. (Alamar Blue is a resazurin reagent that responds to reducing activity.)
Assay [11] can be described thus: resazurin metabolic signal in HepG2 cells – cell-based, resazurin fluorescence, 24 h, PK04 Diversity Set, profiling panel (AID 1172). Further: test concentration not given here. The settings on record: HepG2 viability, higher = more signal.
Assay [12] in a line: budding yeast growth changes without added modifier – OD600, strain BY4716, 24 h, basal condition, primary screen (AID 1173). The settings on record: S. cerevisiae BY4716 growth, OD600, 24 h; higher = more signal, called active from +8 up or from −8 down.
The nature of assay [13]: viability profiling in MM1S myeloma cells – cell-based, resazurin fluorescence, basal, 24 h, PK04 Diversity Set, profiling panel (AID 1174). Further: test concentration not given here. The settings on record: higher = more signal, called active from +8 up or from −8 down.
Assay [14] addresses Dihydroorotate dehydrogenase (quinone), mitochondrial (Plasmodium falciparum (isolate 3D7)) (UniProt Q08210). Description: inhibition of P. falciparum DHODH – biochemical, C-terminal His tag, absorbance 600 nm, primary screen (AID 1175).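 Further: recombinant parasite enzyme with a five histidine tag at its C terminus; test concentration not given here.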 Conditions: PfDHODH enzyme, DCIP absorbance 600 nm; higher = more signal, called active from +8 up or from −8 down.
A short description of assay [15]: inhibition of PAO1 biofilm formation – strain PAO1, LB-PBS medium, absorbance 600 nm, primary screen (AID 1176). Further: test concentration not given here. Conditions: P. aeruginosa PAO1 growth/biofilm, A600, 12 h; higher = more signal.
Assay [16] is described as follows: growth modulation of vineyard yeast isolate – strain RM11-1a, OD600, basal, 24 h, primary screen (AID 1177).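 Further: cultures grown under basal conditions with no added stressor; test concentration not given here.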 The settings on record: S. cerevisiae RM11-1a growth, OD600, 24 h; higher = more signal, called active from +8 up or from −8 down.
The nature of assay [17]: growth of efflux-deficient E. coli DRC39 – strain DRC39, OD650, 24 h, E. coli filamentation inducers, primary screen (AID 1178).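 Further: growth measured as culture turbidity by optical density at 650 nm; test concentration not given here.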 Conditions: E. coli DRC39 acrAB, higher = more signal, called active from +8 up or from −8 down.
Assay [18] is described as follows: growth of efflux-deficient E. coli DRC39 – strain DRC39, OD650, 48 h, E. coli filamentation inducers, primary screen (AID 1179).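 Further: screen aims at cell division blockers that make cells filament.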 Conditions: E. coli DRC39 delta-acrAB growth, higher = more signal, called active from +8 up or from −8 down.
Assay [19] can be described thus: viability profiling in RPMI8226 myeloma cells – cell-based, resazurin fluorescence, basal, 24 h, PK04 Diversity Set, profiling panel (AID 1180).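 Further: RPMI8826 multiple myeloma cell line at 5000 cells per well; test concentration not given here.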 The settings on record: higher = more signal.
Assay [20] has as its target E3 ubiquitin-protein ligase XIAP (Homo sapiens) (UniProt P98170). Description: small molecules binding XIAP protein – biophysical, small-molecule microarray, fluorescence 635 nm, primary screen (AID 1181).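 Further: score merges 667 nm emission and signal to noise over triplicate slides.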 The settings on record: higher = more signal.

Sequence of E3 ubiquitin-protein ligase XIAP (Homo sapiens) (P98170 whole entry, looked up): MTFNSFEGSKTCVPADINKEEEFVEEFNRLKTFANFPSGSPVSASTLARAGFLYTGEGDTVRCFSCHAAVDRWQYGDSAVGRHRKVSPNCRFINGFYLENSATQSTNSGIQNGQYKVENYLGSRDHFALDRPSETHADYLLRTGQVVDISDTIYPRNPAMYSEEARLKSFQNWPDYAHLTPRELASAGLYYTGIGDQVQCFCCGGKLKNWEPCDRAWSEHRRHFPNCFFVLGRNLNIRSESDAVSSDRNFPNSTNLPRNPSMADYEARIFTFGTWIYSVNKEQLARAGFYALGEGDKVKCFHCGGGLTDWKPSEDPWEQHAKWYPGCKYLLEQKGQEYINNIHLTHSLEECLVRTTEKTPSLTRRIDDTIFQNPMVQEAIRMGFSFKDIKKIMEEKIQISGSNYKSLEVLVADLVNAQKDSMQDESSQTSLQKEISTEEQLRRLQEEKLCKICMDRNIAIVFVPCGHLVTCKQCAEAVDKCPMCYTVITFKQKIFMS
Sequence of Dihydroorotate dehydrogenase (quinone), mitochondrial (Plasmodium falciparum (isolate 3D7)) (Q08210 whole entry, looked up): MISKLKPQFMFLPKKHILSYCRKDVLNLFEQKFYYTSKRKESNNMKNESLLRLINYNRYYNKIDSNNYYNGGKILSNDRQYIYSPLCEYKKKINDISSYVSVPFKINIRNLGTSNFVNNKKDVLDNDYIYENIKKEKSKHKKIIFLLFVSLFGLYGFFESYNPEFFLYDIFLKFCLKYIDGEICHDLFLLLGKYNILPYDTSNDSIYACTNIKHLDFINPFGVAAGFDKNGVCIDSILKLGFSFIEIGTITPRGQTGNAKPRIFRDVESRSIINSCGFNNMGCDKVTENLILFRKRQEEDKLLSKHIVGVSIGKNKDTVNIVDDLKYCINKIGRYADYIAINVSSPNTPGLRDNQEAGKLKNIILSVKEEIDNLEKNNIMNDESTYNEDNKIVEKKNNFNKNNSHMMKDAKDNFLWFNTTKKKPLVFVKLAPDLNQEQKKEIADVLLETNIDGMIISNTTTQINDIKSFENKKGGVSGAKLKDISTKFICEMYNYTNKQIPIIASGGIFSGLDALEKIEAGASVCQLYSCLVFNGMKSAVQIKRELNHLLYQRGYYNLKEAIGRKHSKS

Take `CC(=O)NCCCC[C@@H]1NC(=O)[C@H]2C[C@@H](C(=O)NCCCCCNC(=O)CS)[C@@H](c3cccc(OCCO)c3)N2C1=O`: the z-score was -0.227 in assay [1]; -0.146 in assay [2]; 0.0877 in assay [3]; 0.0637 in assay [4]; -0.433 in assay [5]; 1.09 in [6]. In addition, the z-score in assay [7] is -0.286 (inactive); in assay [8], -0.428; in assay [9], 0.0573; in assay [10], -0.496 (inactive); in assay [11] it was -0.223; in assay [12], 0.332 (inactive). In addition, the z-score in assay [13] was -0.0374 (inactive); in assay [15], 0.559 (inactive); in [16], -0.39 (inactive); in assay [17] it was -0.0744 (inactive); in [18], 0.382 (inactive); in [19], -0.653. In addition, the composite z-score was 0.657 (inactive) in assay [14] and 2.75 in assay [20].
`C=C(C)C1CCC(C(O)C2C=CC3C(=O)N(C)C(=O)C3N2Nc2cc(OC)c(OC)c(OC)c2)CC1` (stereo not given): the z-score in assay [1] was -1.13; in assay [2], -1; in [3], -0.273; in assay [4], -0.989; in assay [5], -0.0317; in assay [6], -0.648. Further, the z-score is -0.696 (inactive) in [7]; -0.354 in [8]; -0.549 in assay [9]; -0.404 (inactive) in [10]; -1.15 in [11]; 0.552 (inactive) in assay [12]. The z-score was -0.901 (inactive) in assay [13]; 0.971 (inactive) in assay [15]; 0.065 (inactive) in assay [16]; -0.274 (inactive) in assay [17]; -0.379 (inactive) in assay [18]; -1.27 in [19]. Moreover, the results for the composite z-score in assay [14] and in assay [20] were -0.896 (inactive) and 0.153, respectively.
For `Cc1cccc([C@H]2C[C@H]3C(Br)=C[C@@H]2C(=O)[C@]32CO2)c1`, the z-score in [1] is -0.798; in [2] it was 0.0171; in [3], -1.24; in assay [4], -3.14; in assay [5], -2.72; in assay [6], -0.565. In addition, the z-score in assay [7] is 0.404 (inactive); in [8], -0.837; in assay [9] it was -0.262; in [10], -0.581 (inactive); in assay [11], -0.536; in assay [12], -12.1 (active). Besides, the z-score in [13] was -0.423 (inactive); in [15], 0.142 (inactive); in assay [16], 0.622 (inactive); in assay [17], 0.906 (inactive); in assay [18], -0.0628 (inactive); in assay [19], -0.332. In addition, the composite z-score was 0.288 (inactive) in assay [14] and 0.172 in [20].
As for `O=C1N(CCS(=O)(=O)c2ccccc2)Cc2ccccc2[C@@H]2OC(c3ccc(OCCCO)cc3)=N[C@]12CCS(=O)(=O)c1ccccc1`, the z-score was 1.35 in assay [1]; 0.859 in [2]; 0.345 in assay [3]; -0.635 in [4]; -1 in assay [5]; -1.65 in assay [6]. The z-score in assay [7] is 1.72 (inactive); in assay [8] it was -0.933; in assay [9] it was -1.01; in assay [10], 0.409 (inactive); in [11] it was 0.638; in assay [12], 1.6 (inactive). For the same molecule, the z-score in assay [13] was 0.298 (inactive); in assay [15], 1.71 (inactive); in [16], 2.85 (inactive); in assay [17], 0.958 (inactive); in assay [18], 0.31 (inactive); in assay [19] it was -0.458. In addition, the composite z-score in assay [14] was 0.324 (inactive); in assay [20], -0.0062.
As to `O=C1O[C@H](c2ccccc2)[C@H](c2ccccc2)N2[C@H]1[C@@H](C(=O)N1CCCCCCC1)[C@]1(C(=O)Nc3ccc(C#CC4(O)CCCCCC4)cc31)[C@H]2c1ccccc1OCCO`, the z-score in assay [1] is -0.222; in [2], -0.107; in [3], 0.703; in assay [4], -0.0437; in assay [5], -0.908; in assay [6], -0.175. Besides, the z-score was 0.64 (inactive) in assay [7]; -0.74 in assay [8]; -1.26 in assay [9]; -0.152 (inactive) in [10]; 1.72 in assay [11]; 0.893 (inactive) in [12]. Moreover, the z-score in assay [13] is -0.382 (inactive); in assay [15], 0.682 (inactive); in assay [16], 2.45 (inactive); in [17] it was 0.138 (inactive); in assay [18], -1.14 (inactive); in assay [19], -0.443. The composite z-score in assay [14] was 0.195 (inactive); in assay [20], 2.12.
Take `CCOC(=O)C[C@H]1[C@H](OC(=O)c2ccc(C(=O)c3ccccc3)cc2)[C@@H](NC(=O)CC(C)C)c2cc(OCCCO)ccc2N1C(=O)Cc1ccc(OC)cc1`: the z-score in assay [1] was -0.206; in [2], -0.194; in [3], -0.0232; in assay [4], 0.467; in [5], -0.679; in assay [6], 1.88. The z-score is -0.689 (inactive) in assay [7]; 0.573 in [8]; 0.288 in [9]; 0.189 (inactive) in assay [10]; -0.204 in [11]; -0.316 (inactive) in assay [12]. Moreover, the z-score in assay [13] was 0.191 (inactive); in assay [15], 0.608 (inactive); in [16] it was 0.113 (inactive); in assay [17], -0.445 (inactive); in assay [18] it was -0.0261 (inactive); in assay [19], 0.0274. Besides, the composite z-score in assay [14] was 0.166 (inactive); in [20] it was -0.289.
`COC(=O)[C@@]1(Cc2ccc(F)cc2)[C@H]2c3cc(C(=O)N(C)C)n(Cc4c(CO)[nH]cc(C)c4=O)c3C[C@H]2CN1C(=O)c1ccccc1`: the z-score was -0.108 in [1]; 0.837 in assay [2]; -0.554 in [3]; -1.33 in assay [4]; -0.372 in [5]; -0.3 in assay [6]. Moreover, the z-score in assay [7] is -0.91 (inactive); in [8], -0.00352; in assay [9], -0.895; in assay [10], -1.42 (inactive); in assay [11], -1.03; in assay [12] it was 0.966 (inactive). Further, the z-score is -1.72 (inactive) in assay [13]; 1.79 (inactive) in assay [15]; 0.986 (inactive) in assay [16]; -0.0892 (inactive) in assay [17]; -1.36 (inactive) in assay [18]; -0.932 in assay [19]. In addition, the values for the composite z-score in assay [14] and in [20] were -0.244 (inactive) and 0.0153, respectively.
Turning to `CCOC(=O)C1=CC[C@@H](c2ccccc2)N(S(=O)(=O)c2ccc(C)cc2)[C@H]1C=Cc1ccccc1`, the z-score is -0.959 in assay [1]; -0.443 in assay [2]; -0.599 in assay [3]; -0.149 in [4]; -1.44 in [5]; 2.91 in assay [6]. In addition, the z-score in assay [7] was -0.489 (inactive); in [8], 0.0754; in assay [9], -1.42; in assay [10] it was 2.28 (inactive); in assay [11], 1.25; in assay [12], 1.58 (inactive). Moreover, the z-score in assay [13] is -0.0664 (inactive); in assay [15], 0.987 (inactive); in assay [16], 0.65 (inactive); in assay [17], -0.923 (inactive); in [18] it was -0.706 (inactive); in [19], -1.42. The composite z-score is -0.382 (inactive) in assay [14] and -0.103 in assay [20].
For `CCN(CC)c1ccc(N2CC=CC34O[C@@H]5/C=C\CCC(C)OC(=O)C5[C@H]3C(=O)N(C(C)CO)[C@@H]4C2=O)cc1` (stereo not given in full), the z-score in [1] is -0.0588; in [2], -1.03; in assay [3] it was 1.48; in assay [4], 0.86; in assay [5] it was 0.388; in [6], 1.16. For the same molecule, the z-score is 0.0645 (inactive) in [7]; -0.616 in [8]; -0.585 in assay [9]; -0.0052 (inactive) in assay [10]; 0.958 in assay [11]; -0.893 (inactive) in assay [12]. Also, the z-score in assay [13] is 0.259 (inactive); in [15] it was -1.28 (inactive); in assay [16], 0.507 (inactive); in assay [17], 0.966 (inactive); in assay [18], 1.39 (inactive); in assay [19], 0.0809. Besides, the composite z-score in [14] was 0.881 (inactive); in [20], 0.0727.
